Laboratory results from PubChem BioAssay (EPA / NIEHS).
Activity calls are given as the source filed them. The calls were made as follows: active = hit-call score of the fitted dose curve at least 0.9, where 1 is the maximum; inactive = score below 0.9.

Columns and labels:
[1] = read-out: CFLAR gene, CFLAR (gene 8837); experiment: LTEA_HepaRG_CFLAR: Life Technologies and Expression Analysis (LTEA) Assay for CFLAR gene using HepaRG (AID 2283455); conditions: mRNA level, 48 h; actives raise or lower the signal
In short: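 Transcript level by qRT-PCR (normalized to ACTB, GAPDH and POLR2A) after 48 h chemical exposure of HepaRG cells, top concentration 100 uM with half-log steps, 0.5% DMSO vehicle, duplicates; fitted bidirectionally against DMSO baseline.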

[2] = read-out: Forkhead box O1 (FOXO1), FOXO1 (gene 2308); experiment: LTEA_HepaRG_FOXO1: Life Technologies and Expression Analysis (LTEA) Assay for Forkhead box O1 (FOXO1) using HepaRG (AID 2283456); conditions: mRNA level, 48 h; actives raise or lower the signal
In short: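 FOXO1 transcript quantified by qRT-PCR after 48 h chemical exposure (top 100 uM, half-log steps, 0.5% DMSO) of HepaRG cells, housekeeping-normalized (ACTB/GAPDH/POLR2A). Changes fitted in both directions relative to vehicle.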

[3] = read-out: growth arrest and DNA damage 45 (GADD45A), GADD45A (gene 1647); experiment: LTEA_HepaRG_GADD45A: Life Technologies and Expression Analysis (LTEA) Assay for growth arrest and DNA damage 45 (GADD45A) using HepaRG (AID 2283458); conditions: mRNA level, 48 h; actives raise or lower the signal
In short: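 HepaRG, 48 h exposure, 8 conc. (top 100 uM, half-log steps), 0.5% DMSO vehicle, duplicates. Read-out: qRT-PCR mRNA level, housekeeping-normalized (ACTB/GAPDH/POLR2A). Curves fit bidirectionally vs DMSO baseline.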

[4] = read-out: Forkhead box O3 (FOXO3), FOXO3 (gene 2309); experiment: LTEA_HepaRG_FOXO3: Life Technologies and Expression Analysis (LTEA) Assay for Forkhead box O3 (FOXO3) using HepaRG (AID 2283459); conditions: mRNA level, 48 h; actives raise or lower the signal
In short: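 FOXO3 transcript measured by qRT-PCR (normalized to ACTB, GAPDH, POLR2A) after 48 h exposure of HepaRG cells in serum-free induction medium. Duplicates, eight half-log concentrations up to 100 uM, 0.5% DMSO; gain or loss fitted against DMSO.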

[5] = read-out: ABC Transporter (ABCB1), ABCB1 (gene 5243); experiment: LTEA_HepaRG_ABCB1: Life Technologies and Expression Analysis (LTEA) Assay for ABC Transporter (ABCB1) using HepaRG (AID 2283460); conditions: mRNA level, 48 h; actives raise or lower the signal
In short: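 ABCB1 transcript level measured by TaqMan qRT-PCR against three housekeeping genes after 48 h chemical exposure of differentiated HepaRG cells. Top concentration 100 uM, half-log steps, eight points, 0.5% DMSO vehicle; bidirectional fit relative to DMSO.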

[6] = read-out: growth arrest and DNA damage 45 (GADD45B), GADD45B (gene 4616); experiment: LTEA_HepaRG_GADD45B: Life Technologies and Expression Analysis (LTEA) Assay for growth arrest and DNA damage 45 (GADD45B) using HepaRG (AID 2283461); conditions: mRNA level, 48 h; actives raise or lower the signal
In short: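 Human HepaRG monolayers receive chemicals for 48 h at eight half-log concentrations, highest 100 uM, in 0.5% DMSO. Expression is measured by TaqMan qRT-PCR and normalized to ACTB, GAPDH and POLR2A.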

[7] = read-out: ABC Transporter (ABCC3), ABCC3 (gene 8714); experiment: LTEA_HepaRG_ABCC3: Life Technologies and Expression Analysis (LTEA) Assay for ABC Transporter (ABCC3) using HepaRG (AID 2283462); conditions: mRNA level, 48 h; actives raise or lower the signal
In short: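 Transcriptional change of ABCC3 in HepaRG after 48 h treatment, determined by qRT-PCR normalized to endogenous controls. Concentrations spanned eight half-log steps to 100 uM in 0.5% DMSO.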

[8] = read-out: ABC Transporter (ABCC2), ABCC2 (gene 1244); experiment: LTEA_HepaRG_ABCC2: Life Technologies and Expression Analysis (LTEA) Assay for ABC Transporter (ABCC2) using HepaRG (AID 2283464); conditions: mRNA level, 48 h; actives raise or lower the signal
In short: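 After plating and 48 h culture, HepaRG medium is replaced with serum-free induction medium and chemicals are added (8 concentrations, max 100 uM, 0.5% DMSO) for 48 h. Total RNA then undergoes qRT-PCR for ABCC2 with housekeeping normalization.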

[9] = read-out: ABC Transporter (ABCB11), ABCB11 (gene 8647); experiment: LTEA_HepaRG_ABCB11: Life Technologies and Expression Analysis (LTEA) Assay for ABC Transporter (ABCB11) using HepaRG (AID 2283463); conditions: mRNA level, 48 h; actives raise or lower the signal
In short: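 ABCB11 transcript levels quantified by TaqMan qRT-PCR against three housekeeping genes after 48 h chemical exposure of HepaRG cultures. Concentrations up to 100 uM in half-log steps, 0.5% DMSO vehicle; both induction and suppression scored.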

[10] = CEETOX_H295R_TESTO: CeeTox H295R High-throughput Steroidogenesis Assay for Testosterone (TESTO) (AID 2283457); conditions: actives raise or lower the signal;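 as to AC50: cells exposed to chemicals for 48 h before medium collection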
In short: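 Steroidogenesis in H295R cells following OECD 456 with minor changes; 48 h exposure. Medium testosterone by HPLC-MS/MS, DMSO as baseline, with MTT viability run in parallel.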

Measured: AC50

O=C1O[C@H]([C@@H](O)CO)C(O)=C1O
not listed: [9] | [10]
inactive: all other assays above

CCCC(=O)OCCC(C)C
not listed: [10]
inactive: all other assays above

Cc1ccc(C(C)C)cc1
not listed: [1] | [10]
inactive: all other assays above

Clc1cc(Cl)c2c(c1)N=C1CCCCCN1C2
active: [6] 6.31 µM
not listed: [1] | [9] | [10]
inactive: all other assays above

Oc1ccc2ccccc2c1
active: [10] 82.4 µM
not listed: [1] | [9]
inactive: all other assays above

CC(O)CC(C)(C)O (stereo unspecified)
not listed: [1] | [10]
inactive: all other assays above

CCCCCc1ccc(N)cc1
not listed: [1] | [9] | [10]
inactive: all other assays above

c1ccc(C[n+]2cccc3ccccc32)cc1
active: [2] 76.1 µM | [3] 63.7 µM | [4] 50 µM | [7] 23.2 µM
inactive: [5] | [6] | [8]

O=c1c(-c2ccc(O)cc2)coc2cc(O)cc(O)c12
active: [10] 12.3 µM
not listed: [1] | [9]
inactive: all other assays above

CCCCCCCCCC(=O)O
not listed: [1] | [10]
inactive: all other assays above

O=c1[nH]sc2ccccc12
not listed: [1] | [10]
inactive: all other assays above

CC(C)(O)c1ccc(CNC(=O)c2cccnc2Oc2ccc3nonc3c2)cc1
active: [5] 50 µM | [8] 50 µM
not listed: [1] | [10]
inactive: all other assays above

CC(C)(C)c1cc(/C=C2\SC(N)=NC2=O)cc(C(C)(C)C)c1O
inactive: [2] | [3] | [4] | [5]
active: [6] 35.5 µM | [7] 50 µM | [8] 27.6 µM

CN(C[C@@H](CC[N+]12CCC(C3CCCCC3)(CC1)CC2)c1ccc(Cl)c(Cl)c1)C(=O)c1cc(C(F)(F)F)cc(C(F)(F)F)c1
active: [2] 35.9 µM | [3] 0.171 µM | [4] 30.6 µM | [5] 74.2 µM | [9] 14.5 µM | [8] 63.3 µM
inactive: [6] | [7]

O=C1c2ccccc2C(=O)N1CCc1noc(-c2ccc(CN3CCCCCC3)s2)n1
not listed: [1] | [10]
inactive: all other assays above

NCc1cccc(C2CCN(C(=O)c3ccc(C#Cc4ccccc4F)o3)CC2)c1
inactive: [2] | [4] | [6] | [7]
active: [3] 78.9 µM | [5] 50 µM | [9] 78 µM | [8] 90.6 µM

O=C1CCC(C2CCCCC2)CC1
not listed: [1] | [9] | [10]
inactive: all other assays above

Cc1occc1C(=O)Nc1ccc(C(=O)N2CCC(F)(F)/C(=C\C(=O)N3CCC(N4CCCCC4)CC3)c3ccccc32)cc1
active: [7] 47 µM | [9] 44.5 µM
not listed: [1] | [10]
inactive: all other assays above

O=C(Nc1ccc(Cl)cc1)Nc1ccc(Cl)c(Cl)c1
active: [2] 18.6 µM | [3] 21.7 µM | [4] 11.8 µM | [5] 18.9 µM | [6] 22.9 µM
inactive: [10] | [7] | [8]

CO[C@H]1/C=C/O[C@@]2(C)Oc3c(C)c(O)c4c(O)c(c(/C=N/N5CCN(C)CC5)c(O)c4c3C2=O)NC(=O)/C(C)=C\C=C\[C@H](C)[C@H](O)[C@@H](C)[C@@H](O)[C@@H](C)[C@H](OC(C)=O)[C@@H]1C
active: [5] 0.442 µM | [8] 0.344 µM
inactive: [2] | [3] | [4] | [6] | [7]

CC1(C)NC(=O)N(c2ccc([N+](=O)[O-])c(C(F)(F)F)c2)C1=O
inactive: [2] | [4] | [6] | [8]
active: [3] 50 µM | [5] 50 µM | [7] 75.3 µM

CCCCCCCCCCCC[N+](C)(C)C
inactive: [2] | [4] | [5] | [7]
active: [3] 74.9 µM | [6] 84.1 µM | [9] 73.9 µM | [8] 50 µM

Clc1ccccc1C(c1ccccc1)(c1ccccc1)n1ccnc1
active: [5] 15.8 µM | [7] 78.3 µM | [9] 28.6 µM
not listed: [1] | [10]
inactive: all other assays above

Cc1oc2c(NC(=O)c3c(Cl)cccc3Cl)cccc2c1C(C)(C)O
inactive: [2] | [3] | [4]
active: [5] 80.5 µM | [6] 75.6 µM | [7] 16.1 µM | [9] 23.8 µM | [8] 33.8 µM

Cc1ccc2oc(CN(Cc3ccccc3)C(=O)Nc3c(F)cc(F)cc3F)c(-c3ccc(Cl)cc3)c2c1
inactive: [2] | [4] | [6] | [7]
active: [3] 8.78 µM | [5] 19.7 µM | [8] 13.7 µM

C[C@]12CC[C@@H]3c4ccc(O)cc4CC[C@H]3[C@@H]1CCC2=O
active: [5] 14.4 µM
not listed: [1] | [10]
inactive: all other assays above

CCCCCCCCCCCO
not listed: [1] | [10]
inactive: all other assays above

CC(=O)N1CCN(c2ccc(OC[C@H]3CO[C@](Cn4ccnc4)(c4ccc(Cl)cc4Cl)O3)cc2)CC1
inactive: [6]
active: [2] 33.4 µM | [3] 12.5 µM | [4] 77.6 µM | [7] 91.8 µM | [8] 31.1 µM

CCN(CC)C(=O)c1cc(S(=O)(=O)Cc2ccccc2)c(N2CCC(c3ccccc3)CC2)cc1N(CC)CCN(C)C
active: [5] 35.1 µM | [7] 31 µM | [8] 30.8 µM
not listed: [1] | [10]
inactive: all other assays above

CC(C)(C)c1csc(-c2cc3cc(OCc4ccccc4CC(=O)O)ccc3o2)n1
inactive: [3] | [4] | [7]
active: [2] 81.3 µM | [5] 79 µM | [6] 42.6 µM | [9] 15.8 µM | [8] 93.8 µM

CN(C)C(=O)C1(N2CCCCC2)CCN(CC[C@@]2(c3ccc(Cl)c(Cl)c3)CN(C(=O)c3ccccc3)CCO2)CC1
active: [2] 47.2 µM | [5] 23.4 µM | [6] 29 µM | [7] 79.4 µM | [8] 23.7 µM
inactive: [3] | [4]

CC(C)(c1cc(Br)c(O)c(Br)c1)c1cc(Br)c(O)c(Br)c1
active: [4] 89.2 µM | [6] 74.5 µM | [9] 9.94 µM
not listed: [1] | [10]
inactive: all other assays above

Cc1cccc2ccccc12
not listed: [1] | [10]
inactive: all other assays above

Cc1cn([C@H]2C[C@H](N=[N+]=[N-])[C@@H](CO)O2)c(=O)[nH]c1=O
not listed: [1] | [9] | [10]
inactive: all other assays above

OCCO
active: [4] 12.7 µM
not listed: [1] | [9] | [10]
inactive: all other assays above

c1ccc2n[nH]nc2c1
not listed: [1] | [9] | [10]
inactive: all other assays above

CCCCCCCCOC(=O)c1cc(O)c(O)c(O)c1
not listed: [1] | [10]
inactive: all other assays above

CC[C@H](NC(=O)c1cc(F)ccc1NS(=O)(=O)c1cccc2cccnc12)c1ccccc1
active: [5] 1.34 µM | [9] 47.8 µM | [8] 11.7 µM
not listed: [1] | [10]
inactive: all other assays above

CC[C@@H]1C[C@H](N(Cc2cc(C(F)(F)F)cc(C(F)(F)F)c2)C(C)=O)c2cc(C(F)(F)F)ccc2N1C(=O)OC(C)C
active: [5] 0.429 µM | [8] 0.737 µM
inactive: [2] | [3] | [4] | [6] | [7]

CCO[Si](CCCNC(N)=O)(OCC)OCC
not listed: [1] | [10]
inactive: all other assays above
